Measurements taken from PubChem BioAssay AID584 (National Center for Advancing Translational Sciences (NCATS), 2007).
The whole screen tested about 71,000 compounds, of which about 65 (0.09%) were called active. A call without a number means that no potency is given here. For the sample, actives were picked, then their nearest neighbours and some compounds at random. Unmarked numbers belong to inactive results. The call rests on the fitted dose curve; in most records, active means well fitted curve in the direction sought with a large enough effect; inconclusive means small, poorly fitted or top-dose-only effect; inactive means flat fitted curve, though single readings scatter.
Potency means the concentration at half of the fitted maximal effect.

What follows are compounds tested against Beta-lactamase (Escherichia coli (strain K12)) (UniProt P00811) (assay: Promiscuous and Specific Inhibitors of AmpC Beta-Lactamase (assay with detergent)). Conditions: purified AmpC, nitrocefin hydrolysis with detergent; series mostly up to 28.7 µM.
Sequence of Beta-lactamase (Escherichia coli (strain K12)) (P00811 whole entry, looked up): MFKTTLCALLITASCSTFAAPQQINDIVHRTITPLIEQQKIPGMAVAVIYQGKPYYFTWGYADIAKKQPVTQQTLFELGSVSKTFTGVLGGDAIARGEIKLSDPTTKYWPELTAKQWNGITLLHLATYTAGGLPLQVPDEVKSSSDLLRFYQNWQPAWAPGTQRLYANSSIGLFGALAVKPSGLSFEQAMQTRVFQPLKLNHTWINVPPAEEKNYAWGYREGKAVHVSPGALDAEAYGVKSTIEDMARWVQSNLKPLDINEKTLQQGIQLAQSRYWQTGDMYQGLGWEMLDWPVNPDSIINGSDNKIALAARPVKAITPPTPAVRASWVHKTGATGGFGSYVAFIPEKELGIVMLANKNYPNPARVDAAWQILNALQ
Procedure: NIH Molecular Libraries Screening Centers Network [MLSCN]
NIH Chemical Genomics Center [NCGC]
PI Name: Shoichet, Brian K.
This aggregation profiling approach exploits the sensitivity of aggregate formation to detergent. Inhibition of b-lactamase is measured in the presence and absence of 0.01% Triton X-100. This particular assay had the prescence of 0.01% Triton X-100. See Pubchem assay "Promiscuous and Specific Inhibitors of AmpC Beta-Lactamase (assay without detergent)" for related screen. Compounds that inhibit only in the absence of detergent are considered likely promiscuous aggregators.
A screen of 1,030 compounds was performed in Brian Shoichet's lab in 96-well format. AmpC activity was measured by following the absorbance at 480 nm. Nitrocefin is a chromogenic substrate: while nitrocefin is yellow (lmax 390 nm), the product of its hydrolysis is red (lmax 486 nm, 17,000 M-1). AmpC beta lactamase was provided by Brian Shoichet and Brian Feng, UCSF.
NCGC Assay Protocol Summary:
20 mM phosphate buffer, pH 7.0
Triton X-100: No Detergent screen: 0.0001%, Detergent screen: 0.01%.
Buffer in columns 3 and 4 as negative control (no enzyme).
5.3 nM AmpC in columns 1, 2, 5-48. Titration of UCSF compound 9 control (from 10 mM, then 1:2) pin-transferred to column 2. Column 1 is neutral (100% activity).
Six uL of reagents were dispensed to 1536-well Greiner black clear bottom plates. Compounds and controls (23 nL) were transferred via Kalypsys PinTool. The plates were incubated for 15 min at room temperature, and then 2 uL of 800 uM solution of nitrocefin was added to start the reaction. The plates were immediately transferred to and read every 20 seconds for 4 min on ViewLux (Perkin-Elmer) High-throughput CCD imager using 480 nm absorbance protocol. During dispense, reagent bottles were kept submerged into 4 deg C water bath.
Keywords: NIH Roadmap, MLSCN, MLI, MLSMR, qHTS, NCGC, AmpC Beta-Lactamase, Aggregation
In the case of O=C(Oc1cccnc1)c1cc2ccccc2oc1=O, the Potency is reported as 10 µM (active). In the case of COc1ccc(CCNc2ncnc3nc[nH]c23)cc1OC, the activity change, negative = inhibition is reported as “inactive”. CC(=O)/C(C)=N\O was tested, and the activity change, negative = inhibition was “inactive”. In the case of COc1ccc(C)cc1NC(=O)CSc1nc(SC)ns1, the activity change, negative = inhibition is reported as “inactive”. In the case of CC(=O)N1CCc2cc(S(=O)(=O)Nc3ccccc3N3CCN(C)CC3)ccc21, the activity change, negative = inhibition is reported as “inactive”. In the case of Cc1ccc(F)cc1NC(=O)c1ccc2c(c1)OCO2, the activity change, negative = inhibition is reported as “inactive”. CCOc1cc2[nH]c(=S)n(CCCN3CCCC3=O)c(=O)c2cc1OCC was tested, and the activity change, negative = inhibition was “inactive”. With O=C(O)CSCNC(=O)CC12CC3CC(CC(C3)C1)C2 the activity change, negative = inhibition was “inactive”. With Fc1ccccc1CCNc1nnnn1-c1ccccc1 the activity change, negative = inhibition was “inactive”. C=C(C)COc1ccc(-c2n[nH]c(C)c2-c2ccccc2OC)c(O)c1 was tested, and the activity change, negative = inhibition was “inactive”. With CCOc1cc(C(=O)N2CCc3cc(OC)c(OC)cc3C2)ccc1OC(F)F the activity change, negative = inhibition was “inactive”. With Cc1ccc(-n2nc(-c3ccco3)cc2C(=O)NCc2cccnc2)cc1 the activity change, negative = inhibition was “inactive”. CC(C)c1cc(C(=O)O)on1 was tested, and the activity change, negative = inhibition was “inactive”. With COC(=O)c1ccc(S(=O)(=O)c2ccc(C(=O)OC)s2)s1 the activity change, negative = inhibition was “inactive”. With O=C1c2oc3ccccc3c(=O)c2C(c2cccc(O)c2)N1c1ccccn1 (stereo not given) the activity change, negative = inhibition was “inactive”. For O=C(CSc1nc2ccccc2o1)N1CCN(c2ccc(Cl)cc2)CC1, the activity change, negative = inhibition was “inactive”. In the case of CCOC(=O)c1ccc(N2C(=O)CC(N3CC(C)OC(C)C3)C2=O)cc1 (stereo not given), the activity change, negative = inhibition is reported as “inactive”. CCC(C)(C)n1nnnc1C(c1cccs1)N1CCN(c2nc3ccccc3s2)CC1 (stereo not given) was tested, and the activity change, negative = inhibition was “inactive”. CC[C@@](O)(C(=O)O)c1cc2n(c(=O)c1CO)Cc1cc3ccccc3nc1-2 showed an activity change, negative = inhibition of -3.6% [at 5.75 µM]. With COc1ccc2occ(C(=O)c3ccc(N=C(C)N(C)C)cc3)c2c1 the activity change, negative = inhibition was “inactive”. For CCCNC(=O)C1CC(=O)N(c2ccc(OCC(=O)Nc3cccc(C)c3C)cc2)C1 (stereo not given), the activity change, negative = inhibition was “inactive”. For CC(=O)N1[C@H](C)C=C[C@]1(Cc1ccccc1)C(=O)NCc1ccccn1, the activity change, negative = inhibition was “inactive”. For CO[C@@H]1/C=C\O[C@]2(C)Oc3c(C)c(O)c4c(O)c(c(CN(C)C)c(O)c4c3C2=O)NC(=O)/C(C)=C\C=C[C@@H](C)[C@@H](O)[C@H](C)[C@@H](O)[C@H](C)[C@H](OC(C)=O)[C@@H]1C, the activity change, negative = inhibition was -4.9% [at 5.75 µM]. Cc1cccc(N2CCN(C(c3ccccc3)c3nnnn3CC3CCCO3)CC2)c1C (stereo not given) was tested, and the activity change, negative = inhibition was “inactive”. Cc1ccc(Cn2nnc3c(=O)n(CC(=O)N4CCCCC4)cnc32)cc1 was tested, and the activity change, negative = inhibition was “inactive”. In the case of CC(C)(O)[C@H]1[C@H]2OC(=O)[C@@H]1[C@]1(O)C[C@H]3O[C@]34C(=O)O[C@H]2[C@]14C, the activity change, negative = inhibition is reported as “inactive”. With O=C(Nc1ccccc1)N[C@H]1C[C@H](C(=O)O)Nc2cc(Cl)cc(Cl)c21 the activity change, negative = inhibition was “inactive”. Work on CCON=C1C(C)(C)C(C)(C)C(C)(C)C1(C)C yielded an activity change, negative = inhibition of -1.9% [at 5.75 µM]. For COC(=O)Cn1c(=NC(=O)CSCC(=O)Nc2cc(C)on2)sc2ccccc21, the activity change, negative = inhibition was “inactive”. Cc1ccc(N2C(=O)c3oc4ccccc4c(=O)c3C2c2cccnc2)nc1 (stereo not given) was tested, and the activity change, negative = inhibition was “inactive”. With Cc1ccsc1-c1nc(CSCC(=O)NCCN2CCCC2)c(C)o1 the activity change, negative = inhibition was “inactive”. With O=C(c1ccccc1-c1ccccc1)N1CCOCC1 the activity change, negative = inhibition was “inactive”. With O=C(Nc1ccccc1)N(Cc1cccnc1)Cc1ccco1 the activity change, negative = inhibition was “inactive”. With Clc1ccc(Nc2nc(-c3cccs3)cs2)nc1 the activity change, negative = inhibition was “inactive”. In the case of CCOC(=O)c1nnn(-c2nc(OC)nc(N(C)C)n2)c1-c1ccccc1, the activity change, negative = inhibition is reported as “inactive”. In the case of COc1cccc2sc(Nc3nc(C)c(C(C)=O)s3)nc12, the activity change, negative = inhibition is reported as “inactive”. In the case of Cc1ccc2cc3cc(C(=O)N4CCCCCC4)oc3nc2c1, the activity change, negative = inhibition is reported as “inactive”. With NC(=S)c1ccc(C(N)=S)o1 the activity change, negative = inhibition was “inactive”. CC12CN(Cc3ccccc3)CC(C)(CN(Cc3ccccc3)C1)C2=NO was tested, and the activity change, negative = inhibition was “inactive”. With CCOc1c(N2CCCCC2)c(=O)c1=O the activity change, negative = inhibition was “inactive”. Cc1ccc(CNC(=O)CN2CCN(Cc3ccc(Cl)cc3)C2=O)cc1 was tested, and the activity change, negative = inhibition was “inactive”. In the case of Cc1ccccc1C(=O)NCCN=C1NS(=O)(=O)c2ccccc21, the activity change, negative = inhibition is reported as “inactive”. For COC(=O)c1oc2ccc(Br)cc2c1NC(C)=O, the activity change, negative = inhibition was “inactive”. For CCCn1c(-c2ccc(F)cc2)nc2c(NC3CCN(Cc4ccccc4)C3)nc(C)nc21 (stereo not given), the activity change, negative = inhibition was “inactive”. In the case of O=C(CSc1nnc(-c2ccco2)o1)NCC(=O)c1ccccc1, the activity change, negative = inhibition is reported as “inactive”. For CC(C)CCNC(=O)CN(C(=O)Cn1nnc(-c2ccc(F)cc2)n1)C1CCCC1, the activity change, negative = inhibition was “inactive”. For COc1cccc(-n2c(SCC(=O)NC3CCCCC3)nc3n[nH]c(C)c3c2=N)c1, the activity change, negative = inhibition was “inactive”. In the case of COC(=O)c1ccc(NC(=O)CSc2nnc(-c3ccncc3)n2C)cc1, the activity change, negative = inhibition is reported as “inactive”. With Cc1cccc2cc(CN(Cc3nnnn3Cc3ccccc3)C3CCCC3)c(=O)[nH]c12 the activity change, negative = inhibition was “inactive”. With CC(C)(C)NC(=O)C(c1ccncc1)N(C(=O)CNC(=O)c1ccco1)c1ccc2c(c1)OCO2 (stereo not given) the activity change, negative = inhibition was “inactive”. In the case of COc1cccc(-n2c(Cc3cc(=O)[nH]c(=O)[nH]3)nnc2SCC(=O)Nc2ccccc2)c1, the activity change, negative = inhibition is reported as “inactive”. For O=C1c2ccccc2C(Nc2ccc3c(c2)OCCO3)N1Cc1ccco1 (stereo not given), the activity change, negative = inhibition was “inactive”. CCOC(=O)C1C(=O)C=C(c2ccc(OC)cc2)CC1c1ccco1 (stereo not given) was tested, and the activity change, negative = inhibition was “inactive”. With O=C(C(NS(=O)(=O)c1cccc2nsnc12)c1ccccc1)N1CCN(c2ccccn2)CC1 (stereo not given) the activity change, negative = inhibition was “inactive”. CCOC(=O)c1ccc(N2C(=O)CC(N3CCC(C(=O)OCC)CC3)C2=O)cc1 (stereo not given) was tested, and the activity change, negative = inhibition was “inactive”. In the case of O=C(CN(CC1CCCO1)C(=O)CNS(=O)(=O)c1ccccc1)NCc1ccccc1 (stereo not given), the activity change, negative = inhibition is reported as “inactive”. For CS(=O)(=O)NCc1ccc(C(=O)NCc2ccccc2)cc1, the activity change, negative = inhibition was “inactive”. CCS(=O)(=O)N1CCCC(C(=O)NCCCN(C)Cc2ccccc2)C1 (stereo not given) was tested, and the activity change, negative = inhibition was “inactive”. In the case of CCCN(CCC)CCNC(=O)c1cc2c(C)nc3ccccc3c2o1, the activity change, negative = inhibition is reported as “inactive”. For Cn1c(=O)c(-c2ccccc2)nc2cnc(N3CCNCC3)nc21, the activity change, negative = inhibition was “inactive”. With O=C1c2oc3ccc(Br)cc3c(=O)c2C(c2cccc(F)c2)N1CCO (stereo not given) the activity change, negative = inhibition was “inactive”. CCOC(=O)N1CCN(C(=O)c2n[nH]c(=O)c3ccccc23)CC1 was tested, and the activity change, negative = inhibition was “inactive”. In the case of COCCCNC(=O)c1ccc(CNS(=O)(=O)c2ccc(NC(C)=O)cc2)cc1, the activity change, negative = inhibition is reported as “inactive”. With O=C(C1CCC(C(=O)N2CCCC2)CC1)N1CCCC1 (stereo not given) the activity change, negative = inhibition was “inactive”. In the case of C=CCNC(=O)c1ccc(C)c(Br)c1, the activity change, negative = inhibition is reported as “inactive”. In the case of c1ccc2nc(C3=NCCN3)cnc2c1, the activity change, negative = inhibition is reported as “inactive”. With O=C(NCC1CCCO1)C(C(=O)c1ccccc1)n1cc(Cl)ccc1=O (stereo not given) the activity change, negative = inhibition was “inactive”. For CCNC(=O)N1CCNC(=O)C1CC(=O)Nc1ccc(C(=O)OCC)cc1 (stereo not given), the activity change, negative = inhibition was “inactive”. With Cn1nc(-c2ccc(Cl)cc2)c2cc(C(=O)NCc3ccco3)sc21 the activity change, negative = inhibition was “inactive”. With O=S(=O)(c1ccc(OCC(O)CN2CCN(c3ccccc3Cl)CC2)cc1)N1CCOCC1 (stereo not given) the activity change, negative = inhibition was “inactive”.
